The text below walks through data of ChEMBL document CHEMBL3988442, “University of Dundee, Small-Polar-MMV Screening Library” (2021).

In all, about 48,000 compounds went through this assay and about 13,000 (27%) showed an effect of 50% or more. Some of the results follow.

The test relates to Wolbachia pipientis. Briefly: Anti-Wolbachia Cell-Based Screen. Format: functional. Set-up: scale not given: in the data most compounds retested in dose-response had high values. As to conditions: 5 µM.
In the case of `COCCC1CCCCN1Cc1nc(C2CC2)no1` (stereo unspecified), the “Percent Effect” value is on record as -11.16%. The same measure for `CN(CCNC(=O)c1scnc1Cl)c1ccccc1`: -4.925%; for `CCN(Cc1ccncc1)C(=O)c1cc(C)c(C)c(S(N)(=O)=O)c1`: 3.273%. The same measure for `CN(Cc1cn2c(n1)CN(C(N)=O)CC2)Cc1ccco1`: 9.855%; for `NC(=O)C(CNC(=O)Cc1ccsc1)Cc1ccc(F)cc1` (stereo unspecified): 90.7%; for `O=C(C1CC(=O)N(c2ccccc2Br)C1)N1CCCCCC1` (stereo unspecified): 6.985%. The same measure for `Cc1ccc(CNCc2c[nH]nc2C(C)(C)C)c(OC2CCOC2)c1` (stereo unspecified): 13.41%; for `CN1CCN(CC2CC2)C(=O)C12CCN(C(=O)CC(F)(F)F)CC2.O=C(O)C(F)(F)F`: 112.7%; for `CC(=O)c1cc(CN2C[C@@H](CN3CCCC3)[C@@H](CO)C2)n(C)c1`: 0.4917%. Regarding `Cc1ccc(NC2CCN(C(=O)c3cccn3C)CC2)nn1`, the “Percent Effect” value is on record as 4.199%. For the compound `Cc1occc1C(=O)N1C[C@@H]2CN(S(C)(=O)=O)CCO[C@@H]2C1`, the “Percent Effect” value was -6.506%. The same measure for `CC(C)n1nc(CNc2ncccn2)c2c1CN(S(C)(=O)=O)CC2`: 3.209%; for `Cn1nccc1CNC(=O)CCn1nc(C(F)(F)F)cc1C1CC1`: 108.8%. The same measure for `CCOC(=O)c1c(NC(=O)C2CCN(C(C)=O)CC2)sc(C)c1CC`: 114.1%; for `Cc1cccc(C)c1NCc1noc(C2CC2)n1`: -19.13%; for `CCOCC(O)CN1CCN(C(=O)c2cc(Cl)ccc2F)CC1` (stereo unspecified): 107.8%. Regarding `COCCNC(=O)NC(C)COc1ccc(F)cc1F` (stereo unspecified), the “Percent Effect” value is on record as 119.4%.

For `CC(=O)NCCC(=O)NCc1cccnc1-n1cnc2ccccc21`, the “Percent Effect” value is -3.508%.

Regarding `Cc1nc(C)n(CC2CCCN(c3ncnc4[nH]ccc34)C2)n1` (stereo unspecified), the “Percent Effect” value amounted to 6.618%. For `Cc1cc(C2CCCN2C(=O)Cn2c(C)cc(=O)c3ccccc32)on1` (stereo unspecified), the “Percent Effect” value is -2.941%. For `CC(CCc1ccco1)NC(=O)Nc1cc(C(F)(F)F)c[nH]c1=O` (stereo unspecified), the “Percent Effect” value is listed as -5.295%. The same measure for `CN(C)CCNC(=O)c1nc2c(o1)CN(c1ncccn1)C2`: -6.07%; for `CS(=O)(=O)N1CCCC12CCCN(C(=O)c1ccc3c(c1)OCO3)C2` (stereo unspecified): -9.352%. The same measure for `COc1ccc(C)cc1S(=O)(=O)NCCC(O)c1ccccc1` (stereo unspecified): -7.148%. For the compound `CN(C)CCCN(C)C1CCN(c2cccc(-c3cscn3)c2)CC1`, the “Percent Effect” value is given as 6.682%. The same measure for `Cc1ccc(C(CNCc2cccnc2)N2CCOCC2)s1` (stereo unspecified): 5.338%; for `O=C(NC1CCCCC1)N1CCCC1c1nnc2n1CCNC2` (stereo unspecified): 105.9%; for `CC(=O)NC1(C(=O)N(C)Cc2c(C)noc2C)CCCCC1`: -7.535%. The same measure for `CC(C)(C)c1nc(CN2CCCC(Cn3cncn3)C2)no1` (stereo unspecified): 114.7%; for `O=C(Oc1ccccc1)N1CCC(CNS(=O)(=O)c2cccnc2)CC1`: 12.7%; for `CN(Cc1ccn[nH]1)Cc1c[nH]nc1-c1ccc(F)cc1`: 4.933%. The same measure for `CS(=O)(=O)CC(=O)NCC1OCCc2cn(CC3CC3)nc21` (stereo unspecified): -2.36%.

Take `CNC(=O)c1cccc(NC(=O)c2ccnc(N(C)C)c2)c1C`: the “Percent Effect” value worked out at -1.756%. The same measure for `O=C(NCc1cc[nH]n1)N1CCCC(N2CCCC2)C1` (stereo unspecified): 111.7%. The same measure for `CC(NC(=O)N(C)Cc1cnn(C)c1)c1nncn1C` (stereo unspecified): -30.3%; for `CO[C@H]1CCN(Cc2c(C)noc2C)[C@@H]2CN(Cc3cccnc3)C[C@H]12.O=C(O)C(F)(F)F.O=C(O)C(F)(F)F.O=C(O)C(F)(F)F`: 114.1%. The same measure for `CC(=O)N1CCC(c2nnc3ccc(C(=O)NCC(C)C)cn23)C1` (stereo unspecified): -18.5%.

Consider `CCNC(=O)NC1CCC(Oc2ccccc2C#N)CC1` (stereo unspecified), for which the “Percent Effect” value came out at 4.038%. The same measure for `O=C(O)C(F)(F)F.c1cc(CN2Cc3nnn(CC4CC4)c3C(COCC3CC3)C2)co1` (stereo unspecified): 1.787%. Consider `Cc1ccc(N2CC[C@H]3OCC[C@@]3(C(=O)NC(C)C)C2)nn1.O=C(O)C(F)(F)F`, for which the “Percent Effect” value is on record as -2.332%. The same measure for `Cc1nn(C)c(C)c1CCC(=O)Nc1cccn(C)c1=O`: 0.3485%. The same measure for `Cc1ccc(C(CNCc2nccn2C)N2CCOCC2)s1` (stereo unspecified): -4.854%. Regarding `CNc1ncc(C(=O)N2CCCC(Cc3ccccc3OC)C2)s1` (stereo unspecified), the “Percent Effect” value is listed as -5.807%.

For `COC(=O)NC1(C(=O)Nc2ccc(-c3cc[nH]n3)cc2)CCCC1`, the “Percent Effect” value was -10.93%. The same measure for `COc1ccccc1NC(=O)NCCCC(=O)Nc1cn[nH]c1`: 3.089%; for `Cc1noc(C)c1C(=O)N1CC[C@H]2C[C@@H](c3nccs3)O[C@@H]2C1`: -4.112%; for `Cc1cccc(CC(=O)N2CCCC(c3n[nH]c4nccnc34)C2)c1` (stereo unspecified): 102.4%. Consider `CNC(=O)C(C)(C)N1CCC[C@H]1C(=O)NCCN1CCOCC1`, for which the “Percent Effect” value is given as 8.557%. As for `COc1ccccc1C1CNCCN1C(C)=O` (stereo unspecified), the “Percent Effect” value was determined as 170.5%. The same measure for `Cc1nc(=O)c2ccccc2n1C1=CCN(CC(=O)N2CCCC2)CC1`: 121.3%. For `COCC1c2nnn(CC3CC3)c2CCN1C(=O)c1cc(C)on1` (stereo unspecified), the “Percent Effect” value was found to be 18.93%.
